Measurements: paper PMC8384837, “Expanding the binding specificity for RNA recognition by a PUF domain”

Target: PUM1 PUF domain R4-SNS (Homo sapiens, UniProt Q14671 828-1176, N971S;H972N;Q975S)
Experiment: yeast three-hybrid, YBZ-1, SC-Leu-His + 0.5 mM 3-AT, 4 days
Details: tags: N-Gal4 AD-HA kept; label: inside an RPR1-promoter hybrid RNA with tandem MS2 sites; ssRNA
How it was run: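 Sequencing with Illumina followed PCR amplification of the repeat regions from transformants grown four days on SC-Leu (input) or SC-Leu-His + 0.5 mM 3-AT (selection). The transformants were strain YBZ-1 with a LexA–MS2 coat fusion and a HIS3 reporter, carrying Pumilio-1 PUF domain libraries and matching RNA elements. The interaction score is the log change in variant frequency from input to selection, computed in log2 with a pseudocount of 1 for absent variants.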

| Sequence | binding signal |
| --- | --- |
| GGCUAGAACUAGUGGAUCCCCCGGCGCCCGGCGGCUCGAGCCCGGGUAAGUGUAUAUAGUCUGCAUGCCGCCGGGCGCCAUGCCUGCAGGUCGACUCUAGAAAACAUG | 2.15 log2 enrichment (interaction score) |
| GGCUAGAACUAGUGGAUCCCCCGGCGCCCGGCGGCUCGAGCCCGGGUAAGUGUAAAUAGUCUGCAUGCCGCCGGGCGCCAUGCCUGCAGGUCGACUCUAGAAAACAUG | 2.68 log2 enrichment (interaction score) |
| GGCUAGAACUAGUGGAUCCCCCGGCGCCCGGCGGCUCGAGCCCGGGUAAGUGUACAUAGUCUGCAUGCCGCCGGGCGCCAUGCCUGCAGGUCGACUCUAGAAAACAUG | 0.99 log2 enrichment (interaction score) |
